According to PubChem BioAssay (NCATS):
“And” between values parts separate entries of the source, which are not always exact repeats. Identical values can stand only once. Records with an inconclusive call do not appear. The source made the active and inactive calls. Unless noted, the call rests on the fitted dose curve; in most records, active means well fitted curve in the direction sought with a large enough effect; inconclusive means small, poorly fitted or top-dose-only effect, or another doubt; inactive means no such curve, though single readings can be large; an effect the other way counts as inactive or inconclusive.

How the values were obtained:
[1] = target: Voltage-gated inwardly rectifying potassium channel KCNH2 (Homo sapiens) (UniProt Q12809); assay: qHTS Assay for Small Molecule Inhibitors of the Human hERG Channel Activity (AID 588834);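 further: top concentration of the series differs between compounds; on the % scale 0 is the no-effect control and ±100 the full control effect; lower thallium flux fluorescence means stronger hERG block; nearly all actives have a fitted effect of over 50% in size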
In short: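 Thallium serves as surrogate for K+ influx through BacMam-delivered hERG in U2OS cells. Compounds are added for about 10 minutes after dye loading; stimulation buffer then starts flux, monitored kinetically on FDSS.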

[2] = target: Luciferin 4-monooxygenase (Photinus pyralis) (UniProt P08659); assay: Biochemical firefly luciferase enzyme assay for NPC (AID 624030);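 further: purified P. pyralis luciferase at 10 nM with luciferin and ATP substrate; 0% = DMSO and -100% = full luciferase inhibition by PTC124 control; nearly all actives have a fitted effect of over 70% in size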
In short: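 Counter-screen for direct inhibition of the luciferase enzyme by approved-drug library compounds, run at 10 nM enzyme in 50 mM Tris acetate (final). Luminescence was read within 5 min of enzyme-buffer addition and normalized to PTC124 versus DMSO (0%).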

[3] = S16 Schwann cell viability assay (CellTiter-Glo assay) (AID 624031);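 further: cellular ATP luminescence as a viability measure; plate controls were DMSO-treated cells for no effect and cell-free wells for full effect; nearly all actives have a fitted effect of over 70% in size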
In short: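 This viability control uses native rat S16 Schwann cells grown in DMEM plus 10% FBS. After a 24 h compound treatment at 37 °C, CellTiter-Glo luminescence reports ATP content, scaled against DMSO-treated and cell-free wells.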

[4] = S16 Schwann cell PMP22 intronic element firefly luciferase assay (AID 624032);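 further: plate controls were DMSO for no effect and PTC124 positive control mean for full effect; nearly all actives have a fitted effect of over 30% in size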
In short: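 Rat S16 Schwann cells stably carrying a PMP22 intronic element-driven Fluc reporter were seeded overnight, then exposed to compounds for 24 h at 37 °C. Luminescence was normalized to PTC124 (positive control) and DMSO (0% activity).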

[5] = S16 Schwann cell PMP22 intronic element beta-lactamase assay (AID 624044; calls by dose curve;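 further: 0% = DMSO and -100% = potassium clavulanate positive control; nearly all actives have a fitted effect of over 15% in size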); conditions: S16 rat Schwann cells, PMP22 element beta-lactamase FRET, 24 h; ratio activity, negative = inhibition: at 38.3 µM (top of the series) unless noted
In short: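 Beta-lactamase reporter under a PMP22 intronic regulatory element in stable S16 rat Schwann cells; 24 h compound exposure. 460 nm blue signal normalized between DMSO (0%) and potassium clavulanate, with 535 nm FRET tracking viability; curves classed by r2 and response.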

[6] = qHTS assay for small molecule agonists of the antioxidant response element (ARE) signaling pathway (AID 651741; active means well fitted activation curve with a large enough effect in the signal ratio; the % refers to the signal ratio; further: % of control where 0% means no effect)
In short: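 Beta-lactamase reporter expression driven by the antioxidant response element in HepG2 cells was detected by fluorescence with LiveBLAzer B/G FRET substrate (2 h, room temperature) following 16 h compound treatment at 37 C.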

[7] = qHTS assay for small molecule activators of the p53 signaling pathway (AID 651743; active means well fitted activation curve with a large enough effect in the signal ratio, not every such curve was filed as active; the % refers to the signal ratio; further: % of control where 0% means no effect); conditions: HCT-116 p53RE-bla, beta-lactamase FRET ratio, 16 h; activation: hits give high values
In short: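 Here HCT-116 cells with an integrated p53-responsive beta-lactamase gene were incubated with compounds (16 hours, 37 C) after a 5-hour plating period; beta-lactamase activity was detected as fluorescence intensity via B/G FRET substrate.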

[8] = qHTS assay for small molecule activators of the nuclear factor-kappa B (NF-kB) signaling pathway (AID 651749; active means well fitted activation curve with a large enough effect in the signal ratio; the % refers to the signal ratio; further: % of control where 0% means no effect); conditions: NF-kB-bla ME-180 cells, beta-lactamase FRET ratio, 16 h; hits give high values
In short: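 Beta-lactamase reporter expression, controlled by NF-kB response elements in ME-180 cells, was quantified fluorometrically via FRET disruption; cells at 2,000/well had been incubated with 23 nL test compound for 16 hr.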

[9] = target: Tumor necrosis factor (Homo sapiens) (UniProt P01375); assay: qHTS assay to identify small molecules that stimulate Tumor Necrosis Factor-alpha (TNF-alpha) secretion (AID 651757; active means well fitted curve in the direction sought with a large enough effect in the signal ratio; the % refers to the signal ratio; further: 0% is about no effect)
In short: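 Using 3000 THP-1 cells per well, compounds and controls were applied for 17 hrs at 37 C. Detection followed with two labeled anti-TNF-alpha antibodies (cryptate donor, XL665 acceptor) for 3 hr at room temperature, measured by TR-FRET.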

[10] = qHTS assay for environmental chemicals that activate the Aryl hydrocarbon Receptor (AhR) signaling pathway (AID 651777); conditions: 1A2-DRE human hepatoma cells, luciferase, 24 h; activation: hits give high values; further: % of control where 0% means no effect; nearly all actives have a fitted effect of over 15% in size
In short: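 Following a 24 hr incubation with test chemicals at 37 C and 5% CO2, 1A2-DRE human hepatoma cells received One-Glo reagent; after 30 min at room temperature, luciferase output reflected CYP1A2 induction via AhR.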

[11] = target: Peroxisome proliferator-activated receptor alpha (Homo sapiens) (UniProt Q07869); assay: qHTS assay for small molecule agonists of the peroxisome proliferator-activated receptor alpha (PPARalpha) signaling pathway (AID 651778); conditions: PathHunter PPARalpha complementation, chemiluminescence, 6 h; hits give high values; further: % of control where 0% means no effect
In short: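 Cells plated at 2,000/well and held overnight at 37 C, 5% CO2, then compound added by pin tool for 6 hr; after PathHunter detection reagent and 60 min at room temperature, chemiluminescence from enzyme complementation was read.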

[12] = target: Nuclear receptor ROR-gamma (Homo sapiens) (UniProt P51449); assay: qHTS assay for small molecule antagonists of the retinoid-related orphan receptor gamma (ROR-gamma) signaling pathway (AID 651802);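 further: CHO cells with doxycycline-induced ROR-gamma expression; luciferase reporter luminescence driven by ROR response element; on the % scale 0 is the no-effect control and ±100 the full control effect; nearly all actives have a fitted effect of over 60% in size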
In short: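 Doxycycline-induced reporter activity in engineered CHO cells (TET-inducible ROR, RORE-LUC) was measured by luminescence after 16hr compound exposure at 37C.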

Tumor necrosis factor (Homo sapiens), sequence (P01375 whole entry, looked up): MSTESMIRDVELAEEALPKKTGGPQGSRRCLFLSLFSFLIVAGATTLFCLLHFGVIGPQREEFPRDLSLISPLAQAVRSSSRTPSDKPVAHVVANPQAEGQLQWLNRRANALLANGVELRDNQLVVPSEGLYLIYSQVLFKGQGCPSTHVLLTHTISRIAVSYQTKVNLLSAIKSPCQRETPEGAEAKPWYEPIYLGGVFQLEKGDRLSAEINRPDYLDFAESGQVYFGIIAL
Luciferin 4-monooxygenase (Photinus pyralis), sequence (P08659 whole entry, looked up): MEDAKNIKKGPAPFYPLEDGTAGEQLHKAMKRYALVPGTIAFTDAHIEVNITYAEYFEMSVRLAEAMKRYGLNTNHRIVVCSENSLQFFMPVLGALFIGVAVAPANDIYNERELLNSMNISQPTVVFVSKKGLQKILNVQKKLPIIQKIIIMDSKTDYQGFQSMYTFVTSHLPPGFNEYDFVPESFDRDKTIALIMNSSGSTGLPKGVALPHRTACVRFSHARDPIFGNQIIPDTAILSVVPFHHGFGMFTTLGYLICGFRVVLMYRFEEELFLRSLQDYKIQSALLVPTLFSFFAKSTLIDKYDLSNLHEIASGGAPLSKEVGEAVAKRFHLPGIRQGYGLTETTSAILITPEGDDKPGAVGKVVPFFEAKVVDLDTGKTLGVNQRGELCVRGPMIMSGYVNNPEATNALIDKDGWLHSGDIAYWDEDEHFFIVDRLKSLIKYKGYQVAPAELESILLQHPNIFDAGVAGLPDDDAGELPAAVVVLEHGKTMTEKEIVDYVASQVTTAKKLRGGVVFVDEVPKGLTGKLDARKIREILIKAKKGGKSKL
Voltage-gated inwardly rectifying potassium channel KCNH2 (Homo sapiens), sequence (Q12809 whole entry, looked up): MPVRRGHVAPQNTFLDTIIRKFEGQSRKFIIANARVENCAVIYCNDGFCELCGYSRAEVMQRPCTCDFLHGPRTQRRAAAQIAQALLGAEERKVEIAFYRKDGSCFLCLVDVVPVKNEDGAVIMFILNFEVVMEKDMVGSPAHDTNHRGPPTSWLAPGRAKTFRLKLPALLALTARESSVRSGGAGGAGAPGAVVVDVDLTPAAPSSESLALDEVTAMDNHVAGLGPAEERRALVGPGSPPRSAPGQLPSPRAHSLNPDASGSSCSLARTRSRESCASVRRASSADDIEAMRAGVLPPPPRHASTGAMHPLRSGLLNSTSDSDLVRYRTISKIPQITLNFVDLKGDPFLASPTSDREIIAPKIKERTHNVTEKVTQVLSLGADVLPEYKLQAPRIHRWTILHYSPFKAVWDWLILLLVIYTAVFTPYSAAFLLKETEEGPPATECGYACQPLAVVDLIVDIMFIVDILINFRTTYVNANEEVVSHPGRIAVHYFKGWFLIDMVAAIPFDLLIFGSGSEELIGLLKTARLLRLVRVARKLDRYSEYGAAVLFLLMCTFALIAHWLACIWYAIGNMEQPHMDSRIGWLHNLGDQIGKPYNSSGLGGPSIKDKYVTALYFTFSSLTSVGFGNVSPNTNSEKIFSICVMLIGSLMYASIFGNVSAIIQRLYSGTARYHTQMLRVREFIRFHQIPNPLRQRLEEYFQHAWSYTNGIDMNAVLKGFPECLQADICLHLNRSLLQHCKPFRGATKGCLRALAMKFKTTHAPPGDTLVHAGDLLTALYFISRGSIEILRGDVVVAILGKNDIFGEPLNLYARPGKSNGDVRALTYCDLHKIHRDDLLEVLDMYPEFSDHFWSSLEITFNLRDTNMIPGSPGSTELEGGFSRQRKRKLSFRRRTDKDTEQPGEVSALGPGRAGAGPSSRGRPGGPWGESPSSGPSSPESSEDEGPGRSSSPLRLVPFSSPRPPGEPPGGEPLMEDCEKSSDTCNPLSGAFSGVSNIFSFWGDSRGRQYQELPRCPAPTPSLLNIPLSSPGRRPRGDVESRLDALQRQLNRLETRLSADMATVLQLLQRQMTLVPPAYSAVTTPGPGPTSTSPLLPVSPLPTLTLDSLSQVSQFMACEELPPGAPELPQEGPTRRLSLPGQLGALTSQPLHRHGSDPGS
Nuclear receptor ROR-gamma (Homo sapiens), sequence (P51449 whole entry, looked up): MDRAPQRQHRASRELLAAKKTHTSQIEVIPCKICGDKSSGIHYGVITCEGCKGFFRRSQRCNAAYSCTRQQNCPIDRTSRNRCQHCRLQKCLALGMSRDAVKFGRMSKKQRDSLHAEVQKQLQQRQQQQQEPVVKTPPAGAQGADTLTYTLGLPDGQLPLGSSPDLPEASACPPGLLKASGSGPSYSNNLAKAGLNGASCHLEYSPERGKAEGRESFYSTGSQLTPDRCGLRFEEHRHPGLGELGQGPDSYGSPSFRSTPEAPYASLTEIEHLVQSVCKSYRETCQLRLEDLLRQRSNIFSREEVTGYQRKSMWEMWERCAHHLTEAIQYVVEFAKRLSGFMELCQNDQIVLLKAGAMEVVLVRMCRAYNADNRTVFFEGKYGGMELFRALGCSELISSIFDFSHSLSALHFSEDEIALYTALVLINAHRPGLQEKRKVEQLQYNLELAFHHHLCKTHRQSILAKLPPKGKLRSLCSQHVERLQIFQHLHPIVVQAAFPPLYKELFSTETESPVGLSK
Peroxisome proliferator-activated receptor alpha (Homo sapiens), sequence (Q07869 whole entry, looked up): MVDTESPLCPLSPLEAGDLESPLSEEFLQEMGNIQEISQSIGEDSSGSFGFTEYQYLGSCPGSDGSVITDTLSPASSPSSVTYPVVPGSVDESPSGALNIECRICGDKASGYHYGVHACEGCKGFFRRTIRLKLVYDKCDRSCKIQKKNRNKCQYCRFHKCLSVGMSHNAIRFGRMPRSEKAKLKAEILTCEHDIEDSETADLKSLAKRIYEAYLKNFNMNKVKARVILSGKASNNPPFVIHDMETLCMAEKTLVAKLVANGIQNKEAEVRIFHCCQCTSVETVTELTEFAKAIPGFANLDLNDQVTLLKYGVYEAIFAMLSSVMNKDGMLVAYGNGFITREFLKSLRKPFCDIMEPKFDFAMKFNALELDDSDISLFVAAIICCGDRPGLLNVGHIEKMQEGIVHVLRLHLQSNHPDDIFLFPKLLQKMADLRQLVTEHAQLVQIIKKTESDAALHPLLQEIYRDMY

C=CCOc1ccc(CC(=O)O)cc1Cl
inactive: Potency [1] | Potency [2] | Potency [3] | Potency [4] | ratio activity, negative = inhibition [5] -6.65%

COC(=O)c1ccccc1O
inactive: Potency [1] | Potency [2] | Potency [3] | Potency [4] | Potency [6] | activation [7] 0.469% and 1.6% | activation [8] -1.33% and 1.01% | Potency [9] | activation [10] 0.888% and 1.53% | max response [11] -2.75% and -2.44% | Potency [12]

CSCCC(N)C(=O)O (centres undefined)
inactive: Potency [1] | Potency [2] | Potency [3] | Potency [4] | ratio activity, negative = inhibition [5] 5.55%

Cc1ccc(S(=O)(=O)NCl)cc1
inactive: Potency [1] | Potency [2] | Potency [3] | Potency [4] | Potency [6] | activation [7] -0.574% | activation [10] -2.28% | max response [11] -0.128%

N=C(N)n1cccn1
inactive: Potency [1] | Potency [2] | Potency [3] | Potency [4] | ratio activity, negative = inhibition [5] -0.887%

c1ccc2ccccc2c1
inactive: Potency [1] | Potency [2] | Potency [3] | Potency [4] | Potency [6] | activation [7] -7.12% and -1.33% | activation [8] 0.258% and -0.756% | Potency [9] | activation [10] 0.0968% and 0.369% | max response [11] -3.91% and 0.0956% | Potency [12]

OC[C@H]1O[C@@](CO)(O[C@H]2O[C@H](CO)[C@@H](O)[C@H](O)[C@H]2O)[C@@H](O)[C@@H]1O
inactive: Potency [1] | Potency [2] | Potency [3] | Potency [4] | ratio activity, negative = inhibition [5] 0% | activation [8] -1.26% | activation [10] 1.69% | max response [11] 0.569%

OC/C=C/c1ccccc1
inactive: Potency [1] | Potency [2] | Potency [3] | Potency [4] | ratio activity, negative = inhibition [5] -1.9%

CO
inactive: Potency [1] | Potency [2] | Potency [3] | Potency [4] | ratio activity, negative = inhibition [5] 1.83% | activation [7] -0.522% | activation [8] -0.694% | Potency [9] | activation [10] -0.288% | max response [11] -6.03% | Potency [12]
